From PubChem BioAssay (NCI)
Compounds without any hit were thinned out: in the full panel of roughly 83,000, 20% have a hit.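 Cell lines were cultured in 96-well plates, exposed to a single compound concentration, and assessed for percent growth 48 hours later.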 Unmarked numbers belong to inactive results. The source made the active and inactive calls. How the source made its calls: active means growth percent below 10; inactive means the rest.

Assays:
Test in all cases: NCI-60 one-dose screen, 48 h (100 = growth as untreated, 0 = no growth, -100 = all killed)
Details in all cases: 10 µM unless noted
NCI-H23 lung = system: NCI-H23 lung
NCI-H226 lung = system: NCI-H226 lung
NCI-H322M lung = system: NCI-H322M lung
HOP-62 NSCLC = system: HOP-62 NSCLC
NCI-H460 lung = system: NCI-H460 lung
HOP-92 NSCLC = system: HOP-92 NSCLC
NCI-H522 lung = system: NCI-H522 lung
A549/ATCC NSCLC = system: A549/ATCC NSCLC
786-0 renal = system: 786-0 renal
COLO 205 colon = system: COLO 205 colon
DU-145 prostate = system: DU-145 prostate
K-562 leukemia = system: K-562 leukemia
MALME-3M melanoma = system: MALME-3M melanoma
MDA-MB-231 breast = system: MDA-MB-231 breast
RXF 393 renal = system: RXF 393 renal
SF-268 CNS = system: SF-268 CNS
SF-295 CNS = system: SF-295 CNS
SF-539 CNS = system: SF-539 CNS
UACC-257 melanoma = system: UACC-257 melanoma
M14 melanoma = system: M14 melanoma

Row | SMILES | growth (NCI-H23 lung) | growth (NCI-H226 lung) | growth (NCI-H322M lung) | growth (HOP-62 NSCLC) | growth (NCI-H460 lung) | growth (HOP-92 NSCLC) | growth (NCI-H522 lung) | growth (A549/ATCC NSCLC) | growth (786-0 renal) | growth (COLO 205 colon) | growth (DU-145 prostate) | growth (K-562 leukemia) | growth (MALME-3M melanoma) | growth (MDA-MB-231 breast) | growth (RXF 393 renal) | growth (SF-268 CNS) | growth (SF-295 CNS) | growth (SF-539 CNS) | growth (UACC-257 melanoma) | growth (M14 melanoma)
1 | CCCCn1c(-c2ccc(C(=O)O/N=C(\N)c3ccc4c(c3)OCO4)cc2)nc(-c2ccccc2)c1-c1ccccc1 | 35.3% | 49.9% | 66.6% | 79.7% | 0.397% (active) | 17.4% | -37.1% (active) | 15.7% | 41.9% | 57.5% | 46.4% | -5.48% (active) | 55.6% | 33.1% | 34.7% | 29.4% | 61.4% | 58.1% | 79.9% | 54.1%
2 | OCc1ccc(N2CCc3cccc(F)c3C2)cc1Cl | 84.7% [0.1 µM] | -6.37% [0.1 µM] (active) | 106% [0.1 µM] | 44.7% [0.1 µM] | 31% [0.1 µM] | 82.3% [0.1 µM] | 80.6% [0.1 µM] | 62.9% [0.1 µM] | 66.4% [0.1 µM] | 24.9% [0.1 µM] | 100% [0.1 µM] | 38.5% [0.1 µM] | 104% [0.1 µM] | 107% [0.1 µM] | 103% [0.1 µM] | 105% [0.1 µM] | 52.7% [0.1 µM] | 110% [0.1 µM] | -14.3% [0.1 µM] (active) | 111% [0.1 µM]
3 | Cc1nn(-c2ccc(F)cc2)c2ncnc(Oc3ccc(NC(=O)Nc4ccc(Cl)c(C(F)(F)F)c4)cc3)c12 | 96.7% | 103% | 100% | 105% | 101% | 104% | 99.7% | 96.2% | 106% | 109% | 106% | 105% | 100% | 103% | 107% | 93.4% | 102% | 96.8% | 99.9% | 106%
4 | CN(CCCCCl)P(=O)(OCc1ccc([N+](=O)[O-])o1)C(F)(F)c1ccc(CC(=O)NC[C@@H](O)/C=C\[C@@H](O)[C@H](CO)Cc2ccccc2)cc1 (stereo not given in full) | 92.8% | 95.6% | 96.6% | 96.6% | 102% | 135% | -2.39% (active) | 85.3% | 107% | 103% | 105% | 50.2% | 92.1% | 89.3% | 100% | 98.5% | 98.3% | 102% | 92.2% | 95.3%
5 | CC(=O)O[C@H]1CC[C@]2(C)[C@H]3CC=C4[C@@H]5CC(C)(C)CC[C@]5(C(=O)NCCNCCNCCN)CC[C@@]4(C)[C@]3(C)CC[C@H]2C1(C)C | 86.5% | 91.4% | 95.2% | 87.5% | -56.3% (active) | 61.9% | 54.3% | 43% | -56.3% (active) | -93.1% (active) | 17% | -11.3% (active) | 73.5% | -42.9% (active) | 65.4% | 87.1% | 102% | 86.2% | 93.1% | 23.8%
6 | COc1ccc(C(=S)N2CCN(c3cccc(Cl)c3)CC2)cc1 | 101% | 113% | 98.3% | 98.5% | 96.7% | 94.6% | 108% | 91.7% | 97.1% | 141% | 121% | 119% | 138% | 101% | 160% | 102% | 111% | 92.2% | -2.46% (active) | 101%
7 | CC1=C[C@H]2c3c(c(O)c(O)c4oc5ccccc5c(=O)c34)[C@H](c3cc(O)c(O)c4oc5ccccc5c(=O)c34)[C@H]2C(C)(C)C1 | -4.58% (active) | -14.4% (active) | 18.7% | -9.58% (active) | -37.6% (active) | -5.31% (active) | -18.3% (active) | -11.8% (active) | -76.6% (active) | 10.7% | 14.9% | 3.25% (active) | -1.47% (active) | 12.1% | 7.55% (active) | 5.33% (active) | -33.4% (active) | -5.05% (active) | 7.1% (active) | -70.4% (active)
8 | Cn1c(=O)[nH]c(=O)c2nc(CCC(=O)NCCC(=O)O)c(=O)[nH]c21 | 97.5% | 88.3% | 100% | 105% | 103% | 98.2% | 96.5% | 103% | 109% | 109% | 113% | 104% | 98.9% | 110% | 112% | 98.2% | 102% | 95.7% | 101% | 111%
